Results filed as inconclusive are left out. Where a call stands in place of a potency, no number is given. The source made the active and inactive calls. Unless noted, calls follow the shape of the full dose curve.
Assays:
[1] = qHTS assay for measurement of the activity of small molecule inhibitors on Zika virus induced Caspase-3 activity in human iPSC derived neural progenitor cells (hNPCs) (AID 1224857; active = well fitted inhibition curve with a large enough effect; also: nearly all actives have a fitted effect of over 65% in size); conditions: hNPCs ZIKV-induced caspase-3/7, Caspase-Glo luminescence, 6 h; series mostly up to 45.7 µM
Outline: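 After overnight (16–20 h) culture at 350 cells/well, hNPCs get compound, then ZIKV 2 FFU/cell one hour later. Six hours on, Caspase-Glo 3/7 is added and luminescence measured.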

[2] = qHTS assay for measurement of the activity of small molecule inhibitors on Zika virus induced Caspase-3 activity in human astrocytoma cells (AID 1224859; active = well fitted inhibition curve with a large enough effect); conditions: SNB-19 ZIKV-induced caspase-3/7, luminescence, 6 h; series mostly up to 45.7 µM
Outline: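 Inhibition of Zika-induced caspase-3/7 activity: SNB-19 cells, 1 h compound pretreatment, ZIKV 2 FFU/cell for 6 h at 37 C, Caspase-Glo luminescence read-out.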

[3] = Natriuretic polypeptide receptor (hNpr1) antagonism - Pilot counterscreen GloSensor control cell line (AID 1347045); conditions: HEK293 cGMP GloSensor cells, SNP-stimulated luminescence, 20 min; series mostly up to 38.3 µM; also: potency is read from the fitted curve at half-maximal effect
Outline: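 This counterscreen uses HEK293 cells expressing the GIP/pGS-40F cGMP biosensor. Compound-treated cells are challenged with 50 uM sodium nitroprusside, and the luciferase signal is compared before and after stimulation.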

[4] = target: Atrial natriuretic peptide receptor 1 (Homo sapiens) (UniProt P16066); experiment: Natriuretic polypeptide receptor (hNpr1) antagonism - Pilot screen (AID 1347049); conditions: hNpr1 cells, antagonist mode cGMP read-out; series mostly up to 57.5 µM;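 also: agonist-evoked cGMP luminescence read 20 min after hNppA addition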; also: potency is read from the fitted curve at half-maximal effect
Outline: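 HEK293 cells co-expressing hNpr1 and the GloSensor pGS-40F cGMP luciferase sensor were preloaded with 2% GloSensor reagent for 2 h. Compounds were added for 30 min at room temperature, then cells were stimulated with 0.1 nM hNppA for 20 min before luminescence readout.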

[5] = target: Atrial natriuretic peptide receptor 2 (Homo sapiens) (UniProt P20594); experiment: Natriuretic polypeptide receptor (hNpr2) antagonism - Pilot subtype selectivity assay (AID 1347050); conditions: NPR2-expressing cells, cGMP antagonist-mode read-out; series mostly up to 38.3 µM; also: potency is read from the fitted curve at half-maximal effect
Outline: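 cGMP-sensor HEK293/hNpr2 cells; 2% GloSensor reagent 2 h RT; compounds 30 min; baseline luminescence read; 1 nM hNppC agonist 20 min RT; final luminescence read by CCD camera. Antagonism = reduced post-agonist signal.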

Chain of Atrial natriuretic peptide receptor 2 (Homo sapiens) (P20594 whole entry, looked up): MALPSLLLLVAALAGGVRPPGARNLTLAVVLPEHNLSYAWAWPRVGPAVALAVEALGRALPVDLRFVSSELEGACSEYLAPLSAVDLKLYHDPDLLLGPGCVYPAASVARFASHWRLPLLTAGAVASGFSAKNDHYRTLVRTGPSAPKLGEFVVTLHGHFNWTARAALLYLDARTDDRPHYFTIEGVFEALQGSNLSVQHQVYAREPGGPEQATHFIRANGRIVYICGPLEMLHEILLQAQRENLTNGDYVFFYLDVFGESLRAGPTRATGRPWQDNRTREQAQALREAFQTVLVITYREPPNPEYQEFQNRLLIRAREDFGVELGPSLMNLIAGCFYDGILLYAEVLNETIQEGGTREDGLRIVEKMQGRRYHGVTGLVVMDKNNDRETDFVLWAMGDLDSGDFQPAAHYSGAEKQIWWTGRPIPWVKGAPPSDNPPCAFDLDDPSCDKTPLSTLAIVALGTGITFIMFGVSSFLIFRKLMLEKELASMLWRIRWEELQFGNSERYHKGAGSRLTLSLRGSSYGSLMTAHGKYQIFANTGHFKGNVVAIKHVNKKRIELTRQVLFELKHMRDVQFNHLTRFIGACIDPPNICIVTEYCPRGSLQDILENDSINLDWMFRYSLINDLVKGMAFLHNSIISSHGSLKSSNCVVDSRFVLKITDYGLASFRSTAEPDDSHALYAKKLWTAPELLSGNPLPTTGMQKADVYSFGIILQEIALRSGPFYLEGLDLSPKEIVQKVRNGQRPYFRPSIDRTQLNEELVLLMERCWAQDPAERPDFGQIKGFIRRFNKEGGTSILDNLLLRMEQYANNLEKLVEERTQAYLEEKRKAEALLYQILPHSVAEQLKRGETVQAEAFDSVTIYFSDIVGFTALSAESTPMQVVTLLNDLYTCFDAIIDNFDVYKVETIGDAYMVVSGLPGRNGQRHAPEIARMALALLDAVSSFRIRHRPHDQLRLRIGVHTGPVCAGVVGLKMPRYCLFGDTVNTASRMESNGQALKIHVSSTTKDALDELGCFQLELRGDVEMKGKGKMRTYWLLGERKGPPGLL
Chain of Atrial natriuretic peptide receptor 1 (Homo sapiens) (P16066 whole entry, looked up): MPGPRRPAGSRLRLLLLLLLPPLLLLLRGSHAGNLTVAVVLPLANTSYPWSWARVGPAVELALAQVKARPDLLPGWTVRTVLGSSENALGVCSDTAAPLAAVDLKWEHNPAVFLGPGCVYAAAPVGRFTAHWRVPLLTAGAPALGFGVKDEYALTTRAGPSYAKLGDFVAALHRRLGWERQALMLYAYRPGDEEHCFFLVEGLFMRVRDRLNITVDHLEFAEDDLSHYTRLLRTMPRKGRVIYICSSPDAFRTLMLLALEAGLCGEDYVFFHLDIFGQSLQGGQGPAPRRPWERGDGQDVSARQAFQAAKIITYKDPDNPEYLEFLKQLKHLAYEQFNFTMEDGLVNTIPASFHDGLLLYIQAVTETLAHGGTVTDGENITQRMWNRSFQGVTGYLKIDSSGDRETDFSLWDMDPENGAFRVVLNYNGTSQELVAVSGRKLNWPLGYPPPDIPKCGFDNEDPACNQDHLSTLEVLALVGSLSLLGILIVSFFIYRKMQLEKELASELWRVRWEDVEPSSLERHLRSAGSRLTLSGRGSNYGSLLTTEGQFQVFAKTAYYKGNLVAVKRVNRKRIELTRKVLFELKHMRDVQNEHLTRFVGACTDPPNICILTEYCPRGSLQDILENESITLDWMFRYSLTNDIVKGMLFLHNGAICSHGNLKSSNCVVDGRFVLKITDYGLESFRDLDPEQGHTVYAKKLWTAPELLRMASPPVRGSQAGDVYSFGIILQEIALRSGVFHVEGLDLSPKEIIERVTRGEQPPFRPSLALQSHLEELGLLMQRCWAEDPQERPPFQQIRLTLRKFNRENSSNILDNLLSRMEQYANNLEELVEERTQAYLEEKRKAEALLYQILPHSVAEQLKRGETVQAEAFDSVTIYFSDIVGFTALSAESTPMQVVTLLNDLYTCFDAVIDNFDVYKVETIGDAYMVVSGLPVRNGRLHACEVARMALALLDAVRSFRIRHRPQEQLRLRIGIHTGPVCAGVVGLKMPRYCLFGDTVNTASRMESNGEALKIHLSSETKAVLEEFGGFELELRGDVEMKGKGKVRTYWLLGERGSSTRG

Compound | Potency [1] | Potency [2] | Potency [3] | Potency [4] | Potency [5]
CCCCCCCCCC[Si](C)(C)CCC(=O)NC(Cc1ccc(C)cc1)c1ccccc1 (stereo not given) | inactive | inactive | inactive | inactive | inactive
Nc1ncnc2c1ncn2C1CCCO1 (stereo not given) | inactive | inactive | inactive | inactive | inactive
COc1cc(/C=C(\C#N)C(=O)c2ccc(O)c(O)c2)cc(I)c1O | inactive | inactive | inactive | inactive | inactive
O=C(O)CCC(=O)N1CCCC1C(=O)O (stereo not given) | inactive | inactive | inactive | inactive | inactive
CCCCCCCCCCC/C=C\C(C)(C)/C=C\CCCC(=O)O | inactive | inactive | inactive | inactive | inactive
N#CC(C#N)=C(N)/C(C#N)=C/c1ccc(O)cc1 | inactive | inactive | inactive | inactive | inactive
COc1cc(C(O)CO)ccc1O (stereo not given) | inactive | inactive | inactive | inactive | inactive
OC[C@H]1O[C@H](n2cnc3c(N[C@H]4CCC[C@@H]4O)ncnc32)[C@H](O)[C@@H]1O | inactive | inactive | inactive | inactive | inactive
O=c1[nH]c(=S)[nH]c(-c2ccccc2)c1Cc1c(O)ccc2ccccc12 | inactive | inactive | inactive | inactive | inactive
O=C(O)C1CCNCC1 | inactive | inactive | inactive | inactive | inactive
CC(=O)NNC(=O)N1Cc2ccccc2Oc2ccc(Cl)cc21 | inactive | inactive | inactive | inactive | inactive
O=C(O)C1CCCNC1 (stereo not given) | inactive | inactive | inactive | inactive | inactive
CCCn1c(=O)c(C)cn2nc(N)nc12 | inactive | inactive | inactive | inactive | inactive
O=C(N[C@@H](Cc1ccccc1)C(=O)CCl)OCc1ccccc1 | inactive | inactive | 3.29 µM (active) | 10.7 µM (active) | 4.14 µM (active)
C=C(C)C1CC=C(C(=O)O)CC1 (stereo not given) | inactive | inactive | inactive | inactive | inactive
Cn1cc(C(=O)OCC2CCN(CCNS(C)(=O)=O)CC2)c2ccccc21 | inactive | inactive | inactive | inactive | inactive
O=c1[nH]c(=O)c2nc3ccccc3nc2[nH]1 | inactive | inactive | inactive | inactive | inactive
O=C(OCCN1CCOCC1)C1(c2ccccc2)CCCCC1 | inactive | inactive | inactive | inactive | inactive

Compound | Potency [1] | Potency [2] | Potency [3] | Potency [4] | Potency [5]
Nc1ccc(-c2nc3ccc(-c4nc5ccc(N)cc5[nH]4)cc3[nH]2)cc1 | inactive | inactive | inactive | inactive | inactive
NC(Cc1cccc(-c2ccccc2CP(=O)(O)O)c1)C(=O)O (stereo not given) | inactive | inactive | inactive | inactive | inactive
COc1ccc2c(c1)CCC1C2CC[C@@]2(C)C1CC[C@@H]2NCCCCCCN1C(=O)C=CC1=O (stereo not given in full) | inactive | inactive | inactive | inactive | inactive
CNc1ncnc2c1ncn2[C@H]1C[C@H](OP(=O)(O)O)[C@@H](COP(=O)(O)O)O1 | inactive | inactive | inactive | inactive | inactive
N[C@@H](Cc1c[nH]c2ccccc12)C(=O)O | inactive | inactive | inactive | inactive | inactive
CC#CCOC(=O)c1c(C)nc2sc3c(c2c1N)CCC(O)C3 (stereo not given) | inactive | inactive | inactive | inactive | inactive
CC(=O)N[C@@H](Cc1c[nH]c2ccccc12)C(=O)OCc1cc(C(F)(F)F)cc(C(F)(F)F)c1 | inactive | inactive | inactive | inactive | inactive
CN(C)CCCc1cc(C(=O)Nc2ccc(-c3ccncc3)cc2)ccc1O | inactive | inactive | inactive | inactive | inactive
Nc1nc2[nH]c(=O)cnc2c(=O)[nH]1 | inactive | inactive | inactive | inactive | inactive
C=CCN1CCc2c(cc(O)c(O)c2Br)[C@@H](c2ccccc2)C1 | inactive | inactive | inactive | inactive | inactive
O=C1OC(=O)C2C3CCC(O3)C12 (stereo not given) | inactive | inactive | inactive | inactive | inactive
CCCCCC(O)CCCC(=O)O (stereo not given) | inactive | inactive | inactive | inactive | inactive
COC(=O)C(N)Cc1ccc(Cl)cc1 (stereo not given) | inactive | inactive | inactive | inactive | inactive
N=C(N)SCCN | inactive | inactive | inactive | inactive | inactive
CC(C)C[C@H](NC(=O)[C@H](O)[C@H](N)Cc1ccccc1)C(=O)O | inactive | inactive | inactive | inactive | inactive
N[C@@H](CCCC(=O)O)C(=O)O | inactive | inactive | inactive | inactive | inactive
NCCS(=O)O | inactive | inactive | inactive | inactive | inactive

Source: PubChem BioAssay (NCATS)
